From article PMC7862700, “An all-to-all approach to the identification of sequence-specific readers for epigenetic DNA modifications on cytosine”

Assays:
Test in all cases: DAPPL (digital affinity profiling via proximity ligation, sequencing); 10 mM Tris-HCl pH 7.5, 50 mM NaCl, 1 mM DTT, 4% glycerol, room temperature, 30 min; GST-TFs on glutathione beads, 16-mer random dsDNA library, 0.1% formaldehyde crosslink after washing; high values mean tight binding
Conditions in all cases: protein: recombinant; tags: N-terminal GST; dsDNA, one strand shown
ELK1 = biological target: T1, ELK1 (Homo sapiens, UniProt P19419 1-428)
T1 sequence: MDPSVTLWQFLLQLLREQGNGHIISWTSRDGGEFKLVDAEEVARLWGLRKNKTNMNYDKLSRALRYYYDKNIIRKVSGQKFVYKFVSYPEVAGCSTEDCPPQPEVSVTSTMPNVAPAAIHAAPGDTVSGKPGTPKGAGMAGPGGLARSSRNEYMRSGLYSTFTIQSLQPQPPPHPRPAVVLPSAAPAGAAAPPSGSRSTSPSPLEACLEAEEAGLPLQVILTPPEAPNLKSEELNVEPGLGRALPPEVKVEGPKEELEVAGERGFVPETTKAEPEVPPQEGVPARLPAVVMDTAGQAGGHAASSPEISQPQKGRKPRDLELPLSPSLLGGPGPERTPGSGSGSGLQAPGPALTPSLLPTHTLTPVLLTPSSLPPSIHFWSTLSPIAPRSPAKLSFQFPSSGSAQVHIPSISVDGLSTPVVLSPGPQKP
How it was run: (§1)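 Binding signal is each hexamer's read frequency for a factor divided by its frequency in the tag-only sample. The factors were GST-fused human transcription factors from yeast, captured on glutathione beads, DNA-barcoded and pooled with that sample. Pools were incubated with 200 nmole of a random double-stranded 16-mer DNA library in Tris/NaCl/DTT/glycerol buffer at room temperature for 30 min, then washed, crosslinked with 0.1% formaldehyde, proximity-ligated with BsaI/T4 ligase (1 h, 37 °C), PCR-amplified and sequenced on an Illumina NextSeq500.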

GABPA = biological target: T2, GABPA (Homo sapiens, UniProt Q06546 1-454)
T2 sequence: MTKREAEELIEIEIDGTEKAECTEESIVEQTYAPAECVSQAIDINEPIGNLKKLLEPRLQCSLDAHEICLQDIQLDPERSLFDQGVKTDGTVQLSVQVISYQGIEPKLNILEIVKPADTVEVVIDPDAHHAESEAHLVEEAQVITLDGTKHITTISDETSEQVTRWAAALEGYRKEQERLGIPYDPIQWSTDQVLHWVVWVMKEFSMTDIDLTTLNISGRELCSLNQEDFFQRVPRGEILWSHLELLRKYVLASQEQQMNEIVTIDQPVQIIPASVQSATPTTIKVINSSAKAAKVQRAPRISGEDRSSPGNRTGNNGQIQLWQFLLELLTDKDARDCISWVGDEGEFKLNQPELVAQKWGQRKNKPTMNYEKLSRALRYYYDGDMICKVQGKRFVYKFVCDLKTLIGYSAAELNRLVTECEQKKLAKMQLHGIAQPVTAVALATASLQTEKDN
How it was run: as §1

ERG = biological target: T3, ERG (Homo sapiens, UniProt P11308 1-479)
T3 sequence: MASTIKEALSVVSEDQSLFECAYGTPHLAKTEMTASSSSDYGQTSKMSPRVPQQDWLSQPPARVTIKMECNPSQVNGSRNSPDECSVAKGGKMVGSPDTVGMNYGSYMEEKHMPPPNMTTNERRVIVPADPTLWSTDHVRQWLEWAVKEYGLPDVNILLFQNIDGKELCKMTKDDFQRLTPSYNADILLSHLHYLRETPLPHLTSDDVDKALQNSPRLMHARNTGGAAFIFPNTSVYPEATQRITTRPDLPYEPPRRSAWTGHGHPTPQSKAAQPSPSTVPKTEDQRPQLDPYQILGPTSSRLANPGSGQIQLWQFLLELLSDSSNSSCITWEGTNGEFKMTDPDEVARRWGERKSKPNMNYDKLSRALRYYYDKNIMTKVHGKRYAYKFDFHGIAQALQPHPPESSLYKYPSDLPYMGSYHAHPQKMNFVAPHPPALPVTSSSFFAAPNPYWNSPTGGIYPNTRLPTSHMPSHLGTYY
How it was run: as §1

ELF1 = ELF1 (Homo sapiens, UniProt P32519 1-619)
How it was run: as §1

EHF = biological target: T4, EHF (Homo sapiens, UniProt Q9NZC4 1-300)
T4 sequence: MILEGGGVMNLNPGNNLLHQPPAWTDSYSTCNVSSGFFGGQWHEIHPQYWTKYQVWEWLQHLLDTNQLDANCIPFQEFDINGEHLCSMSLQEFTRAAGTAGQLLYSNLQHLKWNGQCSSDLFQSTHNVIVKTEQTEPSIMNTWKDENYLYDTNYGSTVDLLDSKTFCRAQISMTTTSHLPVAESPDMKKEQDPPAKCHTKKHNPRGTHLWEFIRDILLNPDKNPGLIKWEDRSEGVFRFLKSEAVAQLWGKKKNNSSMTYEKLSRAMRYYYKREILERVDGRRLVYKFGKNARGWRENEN
How it was run: as §1

SPI1 = SPI1 (Homo sapiens, UniProt P17947 1-270)
How it was run: as §1

SPIB = SPIB (Homo sapiens, UniProt Q01892 1-262)
How it was run: as §1

FEV = biological target: T5, FEV (Homo sapiens, UniProt Q99581 1-238)
T5 sequence: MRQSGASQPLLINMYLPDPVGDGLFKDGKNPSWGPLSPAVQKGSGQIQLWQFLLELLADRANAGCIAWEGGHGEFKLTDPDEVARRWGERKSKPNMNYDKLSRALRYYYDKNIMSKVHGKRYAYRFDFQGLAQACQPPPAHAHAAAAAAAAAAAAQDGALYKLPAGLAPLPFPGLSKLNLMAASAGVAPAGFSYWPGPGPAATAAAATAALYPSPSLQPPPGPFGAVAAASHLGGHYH
How it was run: as §1

ETV5 = ETV5 (Homo sapiens, UniProt P41161 1-510)
How it was run: as §1

ELF4 = ELF4 (Homo sapiens, UniProt Q99607 1-663)
How it was run: as §1

ELF3 = biological target: T6, ELF3 (Homo sapiens, UniProt P78545 1-371)
T6 sequence: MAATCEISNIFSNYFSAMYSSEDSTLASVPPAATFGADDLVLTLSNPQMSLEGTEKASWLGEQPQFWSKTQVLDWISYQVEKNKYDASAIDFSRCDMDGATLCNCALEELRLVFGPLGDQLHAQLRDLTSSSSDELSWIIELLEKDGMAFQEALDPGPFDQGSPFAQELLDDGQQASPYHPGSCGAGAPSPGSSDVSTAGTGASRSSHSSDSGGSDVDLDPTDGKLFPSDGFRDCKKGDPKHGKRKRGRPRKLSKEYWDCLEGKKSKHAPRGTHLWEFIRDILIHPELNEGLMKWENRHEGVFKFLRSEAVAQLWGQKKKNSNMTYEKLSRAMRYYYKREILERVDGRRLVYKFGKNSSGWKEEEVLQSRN
How it was run: as §1

ETV1 = ETV1 (Homo sapiens, UniProt P50549 1-477)
How it was run: as §1

ERF = biological target: T7, ERF (Homo sapiens, UniProt P50548 1-548)
T7 sequence: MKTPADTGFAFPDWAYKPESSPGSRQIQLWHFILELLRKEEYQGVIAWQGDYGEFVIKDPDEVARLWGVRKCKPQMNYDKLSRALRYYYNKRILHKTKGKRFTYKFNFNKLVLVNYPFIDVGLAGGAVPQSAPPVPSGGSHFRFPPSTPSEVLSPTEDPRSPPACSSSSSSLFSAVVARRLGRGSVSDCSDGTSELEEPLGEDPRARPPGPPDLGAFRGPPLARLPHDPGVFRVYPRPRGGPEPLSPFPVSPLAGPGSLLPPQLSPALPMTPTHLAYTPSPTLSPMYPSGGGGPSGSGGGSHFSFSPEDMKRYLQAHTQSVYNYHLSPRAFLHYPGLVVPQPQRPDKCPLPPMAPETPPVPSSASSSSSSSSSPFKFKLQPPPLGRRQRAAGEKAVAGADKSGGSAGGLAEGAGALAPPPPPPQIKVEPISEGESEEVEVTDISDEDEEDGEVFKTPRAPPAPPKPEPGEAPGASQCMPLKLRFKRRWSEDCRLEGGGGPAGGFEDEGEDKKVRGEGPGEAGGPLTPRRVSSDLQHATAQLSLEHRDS
How it was run: as §1

ETV3L = biological target: T8, ETV3L (Homo sapiens, UniProt Q6ZN32 1-361)
T8 sequence: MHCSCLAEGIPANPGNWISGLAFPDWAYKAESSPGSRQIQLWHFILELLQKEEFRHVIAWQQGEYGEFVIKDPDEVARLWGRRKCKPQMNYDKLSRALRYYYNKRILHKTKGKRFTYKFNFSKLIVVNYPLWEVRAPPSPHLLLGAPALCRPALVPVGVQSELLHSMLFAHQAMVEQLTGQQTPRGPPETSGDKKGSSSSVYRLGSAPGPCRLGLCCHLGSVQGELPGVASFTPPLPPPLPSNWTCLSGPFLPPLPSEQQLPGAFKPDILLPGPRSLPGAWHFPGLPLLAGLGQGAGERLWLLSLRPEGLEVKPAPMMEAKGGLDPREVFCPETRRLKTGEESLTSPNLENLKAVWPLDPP
How it was run: as §1

SPDEF = biological target: T9, SPDEF (Homo sapiens, UniProt O95238 1-335)
T9 sequence: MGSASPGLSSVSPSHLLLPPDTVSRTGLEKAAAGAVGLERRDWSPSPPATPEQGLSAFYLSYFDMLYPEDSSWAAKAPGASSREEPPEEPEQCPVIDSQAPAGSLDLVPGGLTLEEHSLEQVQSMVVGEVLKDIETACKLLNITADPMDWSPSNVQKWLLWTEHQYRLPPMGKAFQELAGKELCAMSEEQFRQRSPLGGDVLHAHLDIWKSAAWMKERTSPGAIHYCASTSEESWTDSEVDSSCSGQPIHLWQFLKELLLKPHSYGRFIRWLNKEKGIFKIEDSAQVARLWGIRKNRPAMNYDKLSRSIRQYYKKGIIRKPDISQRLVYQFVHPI
How it was run: as §1

ETV7 = biological target: T10, ETV7 (Homo sapiens, UniProt Q9Y603 1-341)
T10 sequence: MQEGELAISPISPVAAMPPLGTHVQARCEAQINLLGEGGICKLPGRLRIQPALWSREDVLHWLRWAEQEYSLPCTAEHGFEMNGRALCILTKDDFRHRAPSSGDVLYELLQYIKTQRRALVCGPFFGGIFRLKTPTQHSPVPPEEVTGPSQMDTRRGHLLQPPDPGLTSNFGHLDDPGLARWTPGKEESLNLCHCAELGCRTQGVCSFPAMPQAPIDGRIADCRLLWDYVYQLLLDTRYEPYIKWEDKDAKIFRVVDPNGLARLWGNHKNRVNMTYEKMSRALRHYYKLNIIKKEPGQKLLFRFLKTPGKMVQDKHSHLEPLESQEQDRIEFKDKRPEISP
How it was run: as §1

ETV3 = biological target: T11, ETV3 (Homo sapiens, UniProt P41162-2 1-143)
T11 sequence: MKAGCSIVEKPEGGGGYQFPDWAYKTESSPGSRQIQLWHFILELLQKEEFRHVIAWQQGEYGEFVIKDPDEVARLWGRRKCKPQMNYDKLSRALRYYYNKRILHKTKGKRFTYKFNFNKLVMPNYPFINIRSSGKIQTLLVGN
How it was run: as §1

ETS2 = biological target: T12, ETS2 (Homo sapiens, UniProt P15036 1-469)
T12 sequence: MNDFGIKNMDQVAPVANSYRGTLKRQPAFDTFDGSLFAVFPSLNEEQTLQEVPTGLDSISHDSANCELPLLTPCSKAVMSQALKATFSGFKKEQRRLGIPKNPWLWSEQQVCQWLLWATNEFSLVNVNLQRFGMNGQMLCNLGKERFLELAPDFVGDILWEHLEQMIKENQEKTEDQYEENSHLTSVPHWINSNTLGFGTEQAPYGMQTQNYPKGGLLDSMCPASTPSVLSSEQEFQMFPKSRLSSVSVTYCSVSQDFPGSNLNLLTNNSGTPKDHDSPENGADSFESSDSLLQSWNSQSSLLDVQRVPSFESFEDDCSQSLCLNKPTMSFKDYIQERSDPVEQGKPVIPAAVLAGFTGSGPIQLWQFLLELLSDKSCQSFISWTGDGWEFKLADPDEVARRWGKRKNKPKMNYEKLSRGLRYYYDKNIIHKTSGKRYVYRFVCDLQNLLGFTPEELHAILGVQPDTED
How it was run: as §1

Sequence of ETV5 (P41161 whole entry): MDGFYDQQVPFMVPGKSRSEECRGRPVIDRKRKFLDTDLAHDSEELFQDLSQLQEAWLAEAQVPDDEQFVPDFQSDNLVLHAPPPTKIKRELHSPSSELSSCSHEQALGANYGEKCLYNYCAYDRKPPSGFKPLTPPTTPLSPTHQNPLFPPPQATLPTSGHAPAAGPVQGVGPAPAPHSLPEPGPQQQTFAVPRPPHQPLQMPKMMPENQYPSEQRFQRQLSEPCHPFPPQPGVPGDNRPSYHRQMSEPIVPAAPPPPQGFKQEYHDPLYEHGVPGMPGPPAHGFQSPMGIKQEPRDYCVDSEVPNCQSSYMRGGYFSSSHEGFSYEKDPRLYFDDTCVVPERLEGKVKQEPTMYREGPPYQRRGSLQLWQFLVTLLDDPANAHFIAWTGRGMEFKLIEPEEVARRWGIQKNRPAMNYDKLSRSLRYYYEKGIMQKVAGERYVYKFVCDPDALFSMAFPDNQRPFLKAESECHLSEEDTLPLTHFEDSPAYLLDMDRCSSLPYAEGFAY
Sequence of ETV1 (P50549 whole entry): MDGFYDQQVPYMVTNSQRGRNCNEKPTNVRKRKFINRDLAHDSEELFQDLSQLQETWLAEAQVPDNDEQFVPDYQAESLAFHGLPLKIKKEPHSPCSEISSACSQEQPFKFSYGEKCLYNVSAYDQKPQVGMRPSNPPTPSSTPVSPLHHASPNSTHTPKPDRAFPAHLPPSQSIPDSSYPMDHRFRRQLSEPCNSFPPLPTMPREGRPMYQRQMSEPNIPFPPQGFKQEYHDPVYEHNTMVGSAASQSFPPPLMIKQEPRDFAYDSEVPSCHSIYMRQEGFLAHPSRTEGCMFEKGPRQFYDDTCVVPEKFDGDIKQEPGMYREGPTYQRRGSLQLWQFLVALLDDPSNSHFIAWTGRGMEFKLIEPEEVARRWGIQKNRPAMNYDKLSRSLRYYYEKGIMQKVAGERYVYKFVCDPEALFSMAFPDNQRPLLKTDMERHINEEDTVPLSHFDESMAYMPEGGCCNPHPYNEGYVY
Sequence of ELF1 (P32519 whole entry): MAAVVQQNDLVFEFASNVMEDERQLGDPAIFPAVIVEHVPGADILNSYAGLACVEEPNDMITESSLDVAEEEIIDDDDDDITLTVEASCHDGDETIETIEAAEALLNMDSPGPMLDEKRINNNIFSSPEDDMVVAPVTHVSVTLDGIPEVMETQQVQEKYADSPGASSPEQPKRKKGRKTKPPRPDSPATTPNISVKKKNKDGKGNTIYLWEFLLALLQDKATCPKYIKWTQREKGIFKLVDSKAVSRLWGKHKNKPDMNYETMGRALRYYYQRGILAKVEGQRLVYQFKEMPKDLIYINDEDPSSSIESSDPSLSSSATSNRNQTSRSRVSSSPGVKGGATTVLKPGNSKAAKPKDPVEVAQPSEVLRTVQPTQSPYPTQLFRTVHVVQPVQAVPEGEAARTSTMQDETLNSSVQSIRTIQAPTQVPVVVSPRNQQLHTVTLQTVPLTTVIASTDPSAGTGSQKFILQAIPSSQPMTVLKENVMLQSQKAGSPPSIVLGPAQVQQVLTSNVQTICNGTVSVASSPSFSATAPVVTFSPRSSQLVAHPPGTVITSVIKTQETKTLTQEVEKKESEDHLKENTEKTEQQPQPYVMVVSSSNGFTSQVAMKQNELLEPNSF
Sequence of ELF4 (Q99607 whole entry): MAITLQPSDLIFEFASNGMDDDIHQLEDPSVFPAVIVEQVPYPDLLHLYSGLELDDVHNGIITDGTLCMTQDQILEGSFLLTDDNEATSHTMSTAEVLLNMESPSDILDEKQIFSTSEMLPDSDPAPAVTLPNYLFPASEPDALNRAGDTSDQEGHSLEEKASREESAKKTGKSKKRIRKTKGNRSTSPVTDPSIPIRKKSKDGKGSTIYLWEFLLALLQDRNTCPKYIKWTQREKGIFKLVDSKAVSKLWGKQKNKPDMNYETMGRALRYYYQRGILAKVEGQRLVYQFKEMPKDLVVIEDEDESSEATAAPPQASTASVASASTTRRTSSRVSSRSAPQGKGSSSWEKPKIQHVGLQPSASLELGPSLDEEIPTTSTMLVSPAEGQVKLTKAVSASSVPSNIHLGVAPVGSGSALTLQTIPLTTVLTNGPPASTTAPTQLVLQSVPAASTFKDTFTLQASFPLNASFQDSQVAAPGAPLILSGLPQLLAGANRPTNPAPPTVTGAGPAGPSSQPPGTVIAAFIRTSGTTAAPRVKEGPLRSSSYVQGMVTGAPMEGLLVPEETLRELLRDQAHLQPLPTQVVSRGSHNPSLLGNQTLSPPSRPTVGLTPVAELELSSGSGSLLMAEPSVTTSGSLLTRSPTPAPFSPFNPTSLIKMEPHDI
Sequence of SPIB (Q01892 whole entry): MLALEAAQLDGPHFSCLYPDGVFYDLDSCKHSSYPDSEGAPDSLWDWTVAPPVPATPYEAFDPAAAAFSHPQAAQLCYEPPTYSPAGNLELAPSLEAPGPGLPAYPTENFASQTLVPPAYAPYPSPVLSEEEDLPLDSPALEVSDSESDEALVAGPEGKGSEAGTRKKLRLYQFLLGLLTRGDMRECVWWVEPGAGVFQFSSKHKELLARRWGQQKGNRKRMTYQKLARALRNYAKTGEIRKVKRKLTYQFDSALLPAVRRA

| Sequence | binding signal (ELK1) | binding signal (GABPA) | binding signal (ERG) | binding signal (ELF1) | binding signal (EHF) | binding signal (SPI1) | binding signal (SPIB) | binding signal (FEV) | binding signal (ETV5) | binding signal (ELF4) | binding signal (ELF3) | binding signal (ETV1) | binding signal (ERF) | binding signal (ETV3L) | binding signal (SPDEF) | binding signal (ETV7) | binding signal (ETV3) | binding signal (ETS2) |
| --- | --- | --- | --- | --- | --- | --- | --- | --- | --- | --- | --- | --- | --- | --- | --- | --- | --- | --- |
| AGTCCC | 1.06 fold enrichment (6-mer frequency, TF over GST control) | 1.03 fold enrichment (6-mer frequency, TF over GST control) | 1.07 fold enrichment (6-mer frequency, TF over GST control) | 1.08 fold enrichment (6-mer frequency, TF over GST control) | 1.01 fold enrichment (6-mer frequency, TF over GST control) | 1.26 fold enrichment (6-mer frequency, TF over GST control) | 1.03 fold enrichment (6-mer frequency, TF over GST control) | 1.09 fold enrichment (6-mer frequency, TF over GST control) | 1.04 fold enrichment (6-mer frequency, TF over GST control) | 1.06 fold enrichment (6-mer frequency, TF over GST control) | 1.11 fold enrichment (6-mer frequency, TF over GST control) | 1.11 fold enrichment (6-mer frequency, TF over GST control) | 1.17 fold enrichment (6-mer frequency, TF over GST control) | 1.04 fold enrichment (6-mer frequency, TF over GST control) | 1.03 fold enrichment (6-mer frequency, TF over GST control) | 1.07 fold enrichment (6-mer frequency, TF over GST control) | 1.06 fold enrichment (6-mer frequency, TF over GST control) | – |
| AGCTCG | – | 1.04 fold enrichment (6-mer frequency, TF over GST control) | – | – | – | – | – | 1.03 fold enrichment (6-mer frequency, TF over GST control) | 1.04 fold enrichment (6-mer frequency, TF over GST control) | – | – | 1.01 fold enrichment (6-mer frequency, TF over GST control) | 1.08 fold enrichment (6-mer frequency, TF over GST control) | – | – | – | – | 1.01 fold enrichment (6-mer frequency, TF over GST control) |
